# Values without a mark were called inactive.
# Key:
# Assay in all cases: log2 ratio of Biotin-Ahx-Ub-VS probe labelling (fragment/DMSO); higher = less target engagement (more negative = stronger competition), active = hit call of the paper (q ≤ 0.05, log2 ratio ≤ -1)
# Settings in all cases: compound concentration: 200 uM; treatment time: 3 h
# OTUD6B = molecular target: T1, OTUD6B (UniProt Q8N6M0)
# T1 sequence (whole entry): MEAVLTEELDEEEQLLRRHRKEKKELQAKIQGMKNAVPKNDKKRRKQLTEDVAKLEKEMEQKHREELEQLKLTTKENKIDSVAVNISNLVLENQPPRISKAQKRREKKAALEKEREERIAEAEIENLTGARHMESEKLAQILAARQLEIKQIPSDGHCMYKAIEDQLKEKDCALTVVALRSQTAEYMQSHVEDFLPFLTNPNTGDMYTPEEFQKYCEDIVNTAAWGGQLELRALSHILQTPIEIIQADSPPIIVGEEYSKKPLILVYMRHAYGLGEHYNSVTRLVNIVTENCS
# How it was run: (§1)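 Labelled DUBs were enriched with NeutrAvidin, digested with LysC and trypsin, and run by diaPASEF LC-MS/MS. The labelling used Biotin-Ahx-Ub-VS at 0.5 µM final for 1 h on HEK293T lysate (495 µg per sample) previously treated in triplicate with fragment at 200 µM or vehicle for 3 h. Values are average log2 fragment/vehicle ratios by unpaired t-test on global-median-normalised Spectronaut quantities of proteins with ≥2 unique peptides.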
# OTUD7B = molecular target: T2, OTUD7B (UniProt Q6GQQ9)
# T2 sequence (whole entry): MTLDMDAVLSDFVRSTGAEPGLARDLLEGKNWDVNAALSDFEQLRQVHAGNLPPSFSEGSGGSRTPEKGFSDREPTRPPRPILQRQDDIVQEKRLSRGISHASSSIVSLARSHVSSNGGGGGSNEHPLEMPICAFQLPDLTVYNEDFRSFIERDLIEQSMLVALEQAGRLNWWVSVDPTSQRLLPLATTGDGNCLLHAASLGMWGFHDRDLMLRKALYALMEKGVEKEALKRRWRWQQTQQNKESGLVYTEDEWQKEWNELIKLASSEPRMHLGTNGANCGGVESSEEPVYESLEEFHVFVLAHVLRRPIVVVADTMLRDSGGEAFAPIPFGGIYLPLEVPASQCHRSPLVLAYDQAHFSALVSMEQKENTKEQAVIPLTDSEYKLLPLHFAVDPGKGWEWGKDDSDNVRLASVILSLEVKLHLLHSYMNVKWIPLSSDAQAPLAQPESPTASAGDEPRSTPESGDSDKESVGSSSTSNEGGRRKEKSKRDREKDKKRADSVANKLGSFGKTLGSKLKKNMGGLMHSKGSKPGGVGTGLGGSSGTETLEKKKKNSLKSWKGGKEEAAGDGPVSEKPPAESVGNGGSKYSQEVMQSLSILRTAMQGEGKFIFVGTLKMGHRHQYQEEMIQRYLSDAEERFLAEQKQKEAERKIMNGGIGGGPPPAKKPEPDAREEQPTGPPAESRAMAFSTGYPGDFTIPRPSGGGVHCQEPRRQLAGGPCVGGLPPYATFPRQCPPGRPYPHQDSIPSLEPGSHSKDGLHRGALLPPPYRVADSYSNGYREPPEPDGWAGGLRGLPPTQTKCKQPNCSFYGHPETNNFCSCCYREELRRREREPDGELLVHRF
# How it was run: as §1
# PRPF8 = PRPF8 (UniProt Q6P2Q9)
# How it was run: as §1
# PSMD7 = molecular target: T3, PSMD7 (UniProt P51665)
# T3 sequence (whole entry): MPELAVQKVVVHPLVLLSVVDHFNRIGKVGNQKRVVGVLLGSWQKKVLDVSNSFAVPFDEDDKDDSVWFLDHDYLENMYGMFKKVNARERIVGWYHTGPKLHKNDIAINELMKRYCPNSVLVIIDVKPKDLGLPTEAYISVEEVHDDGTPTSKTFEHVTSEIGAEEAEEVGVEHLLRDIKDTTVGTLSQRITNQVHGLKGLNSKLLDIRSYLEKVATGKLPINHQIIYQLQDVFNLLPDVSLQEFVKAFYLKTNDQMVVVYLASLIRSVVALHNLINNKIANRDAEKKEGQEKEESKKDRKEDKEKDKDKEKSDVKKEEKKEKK
# How it was run: as §1
# UCHL1 = UCHL1 (UniProt P09936)
# How it was run: as §1
# UCHL3 = molecular target: T4, UCHL3 (UniProt P15374)
# T4 sequence (whole entry): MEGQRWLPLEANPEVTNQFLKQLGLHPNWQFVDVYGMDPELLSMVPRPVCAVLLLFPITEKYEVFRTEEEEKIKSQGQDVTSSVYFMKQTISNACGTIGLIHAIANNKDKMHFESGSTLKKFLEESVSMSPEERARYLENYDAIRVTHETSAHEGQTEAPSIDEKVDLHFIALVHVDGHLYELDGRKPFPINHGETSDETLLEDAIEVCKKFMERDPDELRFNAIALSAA
# How it was run: as §1
# UCHL5 = molecular target: T5, UCHL5 (UniProt Q9Y5K5)
# T5 sequence (whole entry): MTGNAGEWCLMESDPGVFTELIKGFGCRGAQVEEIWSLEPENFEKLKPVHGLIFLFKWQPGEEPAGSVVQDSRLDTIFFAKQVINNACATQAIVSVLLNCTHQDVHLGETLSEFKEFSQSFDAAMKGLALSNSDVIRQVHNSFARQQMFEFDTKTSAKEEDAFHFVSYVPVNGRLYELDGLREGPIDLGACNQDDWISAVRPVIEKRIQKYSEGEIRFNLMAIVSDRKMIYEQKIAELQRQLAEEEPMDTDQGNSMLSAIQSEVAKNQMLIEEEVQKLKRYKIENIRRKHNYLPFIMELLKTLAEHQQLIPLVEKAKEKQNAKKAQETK
# How it was run: as §1
# USP10 = USP10 (UniProt Q14694)
# How it was run: as §1
# USP15 = molecular target: T6, USP15 (UniProt Q9Y4E8)
# T6 sequence (whole entry): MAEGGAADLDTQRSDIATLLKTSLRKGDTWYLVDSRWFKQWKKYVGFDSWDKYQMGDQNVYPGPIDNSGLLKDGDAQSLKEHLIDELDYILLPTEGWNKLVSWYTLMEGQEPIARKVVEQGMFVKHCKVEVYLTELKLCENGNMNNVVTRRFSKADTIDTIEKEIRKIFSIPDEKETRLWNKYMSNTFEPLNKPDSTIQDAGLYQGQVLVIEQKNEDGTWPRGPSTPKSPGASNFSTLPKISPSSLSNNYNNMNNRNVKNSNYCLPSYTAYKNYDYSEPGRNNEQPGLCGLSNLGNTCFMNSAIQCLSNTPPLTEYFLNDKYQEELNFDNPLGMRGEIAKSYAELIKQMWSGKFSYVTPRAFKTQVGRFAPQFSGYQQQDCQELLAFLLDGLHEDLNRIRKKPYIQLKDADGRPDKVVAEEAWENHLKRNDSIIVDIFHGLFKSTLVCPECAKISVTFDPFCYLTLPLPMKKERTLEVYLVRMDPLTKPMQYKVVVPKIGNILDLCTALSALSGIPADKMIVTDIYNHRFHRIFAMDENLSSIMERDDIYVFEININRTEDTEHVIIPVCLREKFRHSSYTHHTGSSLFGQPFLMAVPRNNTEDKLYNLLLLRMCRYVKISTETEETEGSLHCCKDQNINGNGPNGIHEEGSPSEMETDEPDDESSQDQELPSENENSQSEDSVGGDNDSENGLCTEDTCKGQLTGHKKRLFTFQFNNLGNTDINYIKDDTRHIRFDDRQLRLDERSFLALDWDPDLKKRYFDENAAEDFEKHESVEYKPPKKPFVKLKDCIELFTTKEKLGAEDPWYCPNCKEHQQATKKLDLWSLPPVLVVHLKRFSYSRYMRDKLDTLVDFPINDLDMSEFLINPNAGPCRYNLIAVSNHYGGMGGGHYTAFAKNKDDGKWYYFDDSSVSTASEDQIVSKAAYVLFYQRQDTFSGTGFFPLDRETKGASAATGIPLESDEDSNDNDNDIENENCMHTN
# How it was run: as §1
# Sequence of UCHL1 (P09936 whole entry, looked up): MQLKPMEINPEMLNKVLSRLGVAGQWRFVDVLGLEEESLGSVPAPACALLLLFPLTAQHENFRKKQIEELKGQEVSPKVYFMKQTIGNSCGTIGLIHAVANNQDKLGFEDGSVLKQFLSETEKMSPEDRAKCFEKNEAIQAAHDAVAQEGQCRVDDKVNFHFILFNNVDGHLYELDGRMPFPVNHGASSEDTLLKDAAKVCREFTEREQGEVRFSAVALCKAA
# Sequence of USP10 (Q14694 whole entry): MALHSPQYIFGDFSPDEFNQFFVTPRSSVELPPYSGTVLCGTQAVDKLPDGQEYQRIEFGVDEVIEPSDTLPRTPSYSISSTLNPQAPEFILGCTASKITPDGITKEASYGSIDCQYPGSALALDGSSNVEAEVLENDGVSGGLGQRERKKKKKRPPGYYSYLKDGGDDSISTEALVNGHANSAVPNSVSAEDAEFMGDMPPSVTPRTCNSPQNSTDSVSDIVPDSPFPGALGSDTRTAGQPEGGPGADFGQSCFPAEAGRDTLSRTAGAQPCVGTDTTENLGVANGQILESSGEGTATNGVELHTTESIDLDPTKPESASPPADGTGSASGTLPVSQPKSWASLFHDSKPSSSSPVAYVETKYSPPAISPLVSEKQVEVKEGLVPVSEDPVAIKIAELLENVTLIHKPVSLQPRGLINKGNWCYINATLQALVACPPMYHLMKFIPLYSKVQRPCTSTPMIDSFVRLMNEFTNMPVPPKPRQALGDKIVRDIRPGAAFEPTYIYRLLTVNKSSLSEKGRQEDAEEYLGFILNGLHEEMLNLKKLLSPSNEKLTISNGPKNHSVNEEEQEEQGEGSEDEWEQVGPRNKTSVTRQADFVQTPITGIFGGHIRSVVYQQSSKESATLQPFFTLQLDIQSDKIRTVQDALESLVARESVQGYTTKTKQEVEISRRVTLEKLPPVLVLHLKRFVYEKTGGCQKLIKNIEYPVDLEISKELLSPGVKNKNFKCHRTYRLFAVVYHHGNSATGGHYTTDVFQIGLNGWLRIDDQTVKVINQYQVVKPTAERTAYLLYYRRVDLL
compound,measurement,setting,value
COCC[C@@H](NC(=O)CCl)c1ccccc1,log2 ratio of Biotin-Ahx-Ub-VS probe labelling,OTUD6B,0.0947
same,log2 ratio of Biotin-Ahx-Ub-VS probe labelling,OTUD7B,-0.357
same,log2 ratio of Biotin-Ahx-Ub-VS probe labelling,PRPF8,-0.103
same,log2 ratio of Biotin-Ahx-Ub-VS probe labelling,PSMD7,-0.216
same,log2 ratio of Biotin-Ahx-Ub-VS probe labelling,UCHL1,-1.4 (active)
same,log2 ratio of Biotin-Ahx-Ub-VS probe labelling,UCHL3,0.334
same,log2 ratio of Biotin-Ahx-Ub-VS probe labelling,UCHL5,-0.0927
same,log2 ratio of Biotin-Ahx-Ub-VS probe labelling,USP10,0.0397
same,log2 ratio of Biotin-Ahx-Ub-VS probe labelling,USP15,-0.00696
